What all share (experiment): DAPPL (digital affinity profiling via proximity ligation, sequencing); 10 mM Tris-HCl pH 7.5, 50 mM NaCl, 1 mM DTT, 4% glycerol, room temperature, 30 min; GST-TFs on glutathione beads, 16-mer random dsDNA library, 0.1% formaldehyde crosslink after washing; high values mean tight binding
In one assay the target is T1, FLI1 (Homo sapiens, UniProt Q01543 1-452).
T1 sequence: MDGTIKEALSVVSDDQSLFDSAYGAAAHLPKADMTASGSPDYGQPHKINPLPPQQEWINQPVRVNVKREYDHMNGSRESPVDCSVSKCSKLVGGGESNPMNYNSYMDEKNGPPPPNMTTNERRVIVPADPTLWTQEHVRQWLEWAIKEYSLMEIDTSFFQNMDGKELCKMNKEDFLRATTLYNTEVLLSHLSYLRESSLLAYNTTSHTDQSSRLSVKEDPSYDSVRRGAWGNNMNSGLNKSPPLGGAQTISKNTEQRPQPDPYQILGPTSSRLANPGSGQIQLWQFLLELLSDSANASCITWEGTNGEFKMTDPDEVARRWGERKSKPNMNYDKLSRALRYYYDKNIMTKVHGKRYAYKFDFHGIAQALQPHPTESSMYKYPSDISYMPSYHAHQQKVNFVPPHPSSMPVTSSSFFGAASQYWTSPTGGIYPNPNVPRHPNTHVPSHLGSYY
To be noted: protein: recombinant; tags: N-terminal GST; dsDNA, one strand shown. The procedure, abridged:
(§1)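 A tag-only sample was pooled with DNA-barcoded human transcription factors that had been expressed in yeast as GST fusions and captured on glutathione beads. The pools were incubated for 30 min at room temperature with 200 nmole of a random double-stranded 16-mer DNA library in Tris/NaCl/DTT/glycerol buffer, then washed, crosslinked with 0.1% formaldehyde, proximity-ligated (BsaI/T4 ligase, 1 h, 37 °C), PCR-amplified and sequenced on an Illumina NextSeq500. Binding signal is each hexamer's read frequency for a factor divided by its frequency for the tag-only sample.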

The target of the next assay is T2, ELK1 (Homo sapiens, UniProt P19419 1-428).
T2 sequence: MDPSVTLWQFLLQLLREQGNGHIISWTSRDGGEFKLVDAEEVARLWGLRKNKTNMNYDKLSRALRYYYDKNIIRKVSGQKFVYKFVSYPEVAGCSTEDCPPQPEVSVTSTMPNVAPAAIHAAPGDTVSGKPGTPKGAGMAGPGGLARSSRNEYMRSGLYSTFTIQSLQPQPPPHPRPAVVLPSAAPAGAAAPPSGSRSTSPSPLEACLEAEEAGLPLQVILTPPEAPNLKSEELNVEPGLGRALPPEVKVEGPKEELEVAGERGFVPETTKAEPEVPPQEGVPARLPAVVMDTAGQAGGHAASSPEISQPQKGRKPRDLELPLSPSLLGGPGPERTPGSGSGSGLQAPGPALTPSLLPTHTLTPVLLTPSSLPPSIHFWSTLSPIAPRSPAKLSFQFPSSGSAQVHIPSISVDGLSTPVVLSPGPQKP
To be noted: protein: recombinant; tags: N-terminal GST; dsDNA, one strand shown. The procedure, abridged: as §1

Another assay concerns the target T3, GABPA (Homo sapiens, UniProt Q06546 1-454).
T3 sequence: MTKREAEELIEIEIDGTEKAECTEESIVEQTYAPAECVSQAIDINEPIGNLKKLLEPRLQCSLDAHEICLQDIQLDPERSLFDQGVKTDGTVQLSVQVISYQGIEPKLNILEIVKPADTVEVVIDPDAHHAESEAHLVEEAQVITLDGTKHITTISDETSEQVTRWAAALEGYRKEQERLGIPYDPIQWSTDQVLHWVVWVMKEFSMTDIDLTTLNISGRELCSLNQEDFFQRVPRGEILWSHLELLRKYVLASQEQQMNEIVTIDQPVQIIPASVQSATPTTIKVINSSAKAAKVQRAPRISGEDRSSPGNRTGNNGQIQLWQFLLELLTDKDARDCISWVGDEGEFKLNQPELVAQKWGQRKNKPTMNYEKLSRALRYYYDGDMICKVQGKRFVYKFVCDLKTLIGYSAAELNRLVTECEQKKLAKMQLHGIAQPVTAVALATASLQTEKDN
To be noted: protein: recombinant; tags: N-terminal GST; dsDNA, one strand shown. The procedure, abridged:
as §1

A further assay has as its target T4, ERG (Homo sapiens, UniProt P11308 1-479).
T4 sequence: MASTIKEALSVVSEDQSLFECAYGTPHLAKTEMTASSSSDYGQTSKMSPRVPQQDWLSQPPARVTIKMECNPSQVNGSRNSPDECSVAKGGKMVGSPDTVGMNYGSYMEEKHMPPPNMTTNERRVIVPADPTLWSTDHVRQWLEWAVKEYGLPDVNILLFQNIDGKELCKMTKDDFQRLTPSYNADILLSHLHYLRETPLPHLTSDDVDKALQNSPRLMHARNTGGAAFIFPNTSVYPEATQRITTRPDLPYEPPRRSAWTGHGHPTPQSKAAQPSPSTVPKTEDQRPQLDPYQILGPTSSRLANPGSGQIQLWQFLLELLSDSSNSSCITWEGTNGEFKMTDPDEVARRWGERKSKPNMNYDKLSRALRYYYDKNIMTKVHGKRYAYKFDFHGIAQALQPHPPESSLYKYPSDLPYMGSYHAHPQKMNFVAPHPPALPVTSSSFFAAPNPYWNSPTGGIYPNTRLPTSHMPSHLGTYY
To be noted: protein: recombinant; tags: N-terminal GST; dsDNA, one strand shown. The procedure, abridged: as §1

A further assay concerns the target ELF1 (Homo sapiens, UniProt P32519 1-619). To be noted: protein: recombinant; tags: N-terminal GST; dsDNA, one strand shown. The procedure, abridged:
as §1

The target of another assay is T5, EHF (Homo sapiens, UniProt Q9NZC4 1-300).
T5 sequence: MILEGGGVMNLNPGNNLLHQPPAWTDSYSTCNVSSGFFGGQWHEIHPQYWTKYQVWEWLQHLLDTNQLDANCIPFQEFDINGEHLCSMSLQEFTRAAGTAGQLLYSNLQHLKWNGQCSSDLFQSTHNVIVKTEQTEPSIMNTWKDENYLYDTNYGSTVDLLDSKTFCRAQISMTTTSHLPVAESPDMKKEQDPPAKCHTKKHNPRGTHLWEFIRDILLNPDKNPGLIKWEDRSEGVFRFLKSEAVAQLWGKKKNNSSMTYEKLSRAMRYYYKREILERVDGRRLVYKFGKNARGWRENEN
To be noted: protein: recombinant; tags: N-terminal GST; dsDNA, one strand shown. The procedure, abridged:
as §1

The next assay addresses SPI1 (Homo sapiens, UniProt P17947 1-270). To be noted: protein: recombinant; tags: N-terminal GST; dsDNA, one strand shown. The procedure, abridged: as §1
The target of another assay is SPIB (Homo sapiens, UniProt Q01892 1-262). The following applies: protein: recombinant; tags: N-terminal GST; dsDNA, one strand shown. The procedure, abridged:
as §1

The target of a further assay is T6, ELK3 (Homo sapiens, UniProt P41970 1-407).
T6 sequence: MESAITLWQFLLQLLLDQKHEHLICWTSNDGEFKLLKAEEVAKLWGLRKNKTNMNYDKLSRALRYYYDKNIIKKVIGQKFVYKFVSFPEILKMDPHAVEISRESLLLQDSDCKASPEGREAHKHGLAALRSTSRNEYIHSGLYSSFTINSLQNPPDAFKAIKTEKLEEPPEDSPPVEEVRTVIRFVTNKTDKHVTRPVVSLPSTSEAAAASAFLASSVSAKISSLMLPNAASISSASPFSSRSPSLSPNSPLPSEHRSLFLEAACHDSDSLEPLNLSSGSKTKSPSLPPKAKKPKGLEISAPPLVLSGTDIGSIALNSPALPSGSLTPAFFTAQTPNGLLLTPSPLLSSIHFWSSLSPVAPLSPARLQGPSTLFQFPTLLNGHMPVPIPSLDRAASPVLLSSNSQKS
The following applies: protein: recombinant; tags: N-terminal GST; dsDNA, one strand shown. The procedure, abridged:
as §1

The target of another assay is T7, FEV (Homo sapiens, UniProt Q99581 1-238).
T7 sequence: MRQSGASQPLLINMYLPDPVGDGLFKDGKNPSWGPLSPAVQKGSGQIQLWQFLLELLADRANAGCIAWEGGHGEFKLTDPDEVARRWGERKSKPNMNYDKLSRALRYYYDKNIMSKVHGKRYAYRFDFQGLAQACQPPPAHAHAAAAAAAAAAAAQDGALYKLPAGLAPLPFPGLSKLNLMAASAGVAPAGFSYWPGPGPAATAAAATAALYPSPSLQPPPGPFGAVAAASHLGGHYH
To be noted: protein: recombinant; tags: N-terminal GST; dsDNA, one strand shown. The procedure, abridged:
as §1

The next assay has as its target ETV5 (Homo sapiens, UniProt P41161 1-510). The following applies: protein: recombinant; tags: N-terminal GST; dsDNA, one strand shown. The procedure, abridged:
as §1

In another assay the target is HSF1 (Homo sapiens, UniProt Q00613 1-529). To be noted: protein: recombinant; tags: N-terminal GST; chain copies: 3; dsDNA, one strand shown. The procedure, abridged: as §1
A further assay deals with T8, SPIC (Homo sapiens, UniProt Q8N5J4 1-248).
T8 sequence: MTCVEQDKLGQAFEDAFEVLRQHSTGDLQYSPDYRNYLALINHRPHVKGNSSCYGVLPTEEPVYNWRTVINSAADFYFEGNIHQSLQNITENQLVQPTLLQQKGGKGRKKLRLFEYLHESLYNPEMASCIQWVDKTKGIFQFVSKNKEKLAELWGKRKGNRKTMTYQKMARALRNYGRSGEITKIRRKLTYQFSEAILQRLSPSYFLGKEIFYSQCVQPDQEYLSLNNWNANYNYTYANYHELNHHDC
The following applies: protein: recombinant; tags: N-terminal GST; dsDNA, one strand shown. The procedure, abridged: as §1

Another assay has as its target ELF4 (Homo sapiens, UniProt Q99607 1-663). To be noted: protein: recombinant; tags: N-terminal GST; dsDNA, one strand shown. The procedure, abridged:
as §1

For a further assay, the target named is T9, ELK4 (Homo sapiens, UniProt P28324-2 1-405).
T9 sequence: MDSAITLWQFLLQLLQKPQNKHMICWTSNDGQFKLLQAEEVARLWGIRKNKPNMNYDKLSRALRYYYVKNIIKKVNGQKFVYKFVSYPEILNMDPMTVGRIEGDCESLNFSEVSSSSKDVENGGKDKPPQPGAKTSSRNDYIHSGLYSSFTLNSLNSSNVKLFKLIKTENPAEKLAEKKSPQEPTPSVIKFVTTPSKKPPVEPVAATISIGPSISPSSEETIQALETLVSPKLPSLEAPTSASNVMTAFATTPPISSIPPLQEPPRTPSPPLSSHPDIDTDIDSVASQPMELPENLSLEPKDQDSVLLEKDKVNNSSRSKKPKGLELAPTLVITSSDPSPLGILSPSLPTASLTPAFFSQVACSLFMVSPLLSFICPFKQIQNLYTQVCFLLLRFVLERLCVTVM
The following applies: protein: recombinant; tags: N-terminal GST; dsDNA, one strand shown. The procedure, abridged: as §1

The target of another assay is T10, ETV2 (Homo sapiens, UniProt O00321 1-342).
T10 sequence: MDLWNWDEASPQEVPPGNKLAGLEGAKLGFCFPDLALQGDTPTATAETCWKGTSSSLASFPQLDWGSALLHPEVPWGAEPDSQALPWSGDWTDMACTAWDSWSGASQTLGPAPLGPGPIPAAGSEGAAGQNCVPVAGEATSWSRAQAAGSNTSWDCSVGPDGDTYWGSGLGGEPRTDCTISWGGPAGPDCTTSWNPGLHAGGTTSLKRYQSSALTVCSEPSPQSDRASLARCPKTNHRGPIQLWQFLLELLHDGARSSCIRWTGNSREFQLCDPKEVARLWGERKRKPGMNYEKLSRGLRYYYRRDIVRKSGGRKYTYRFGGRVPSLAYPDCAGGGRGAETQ
To be noted: protein: recombinant; tags: N-terminal GST; dsDNA, one strand shown. The procedure, abridged:
as §1

For another assay, the target named is T11, ELF3 (Homo sapiens, UniProt P78545 1-371).
T11 sequence: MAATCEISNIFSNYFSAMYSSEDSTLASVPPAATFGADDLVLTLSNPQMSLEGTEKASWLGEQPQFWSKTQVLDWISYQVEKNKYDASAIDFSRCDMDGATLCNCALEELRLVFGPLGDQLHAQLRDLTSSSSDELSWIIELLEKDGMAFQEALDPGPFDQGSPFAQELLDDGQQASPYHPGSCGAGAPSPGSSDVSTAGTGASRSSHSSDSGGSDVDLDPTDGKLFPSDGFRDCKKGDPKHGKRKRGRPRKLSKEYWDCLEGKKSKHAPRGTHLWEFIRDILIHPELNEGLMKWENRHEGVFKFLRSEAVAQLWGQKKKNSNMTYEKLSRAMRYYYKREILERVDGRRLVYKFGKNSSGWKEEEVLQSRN
The following applies: protein: recombinant; tags: N-terminal GST; dsDNA, one strand shown. The procedure, abridged: as §1

Another assay has as its target CRX (Homo sapiens, UniProt O43186 1-299). The following applies: protein: recombinant; tags: N-terminal GST; dsDNA, one strand shown. The procedure, abridged: as §1
A further assay addresses ETV1 (Homo sapiens, UniProt P50549 1-477). To be noted: protein: recombinant; tags: N-terminal GST; dsDNA, one strand shown. The procedure, abridged:
as §1

CRX, sequence (O43186 whole entry): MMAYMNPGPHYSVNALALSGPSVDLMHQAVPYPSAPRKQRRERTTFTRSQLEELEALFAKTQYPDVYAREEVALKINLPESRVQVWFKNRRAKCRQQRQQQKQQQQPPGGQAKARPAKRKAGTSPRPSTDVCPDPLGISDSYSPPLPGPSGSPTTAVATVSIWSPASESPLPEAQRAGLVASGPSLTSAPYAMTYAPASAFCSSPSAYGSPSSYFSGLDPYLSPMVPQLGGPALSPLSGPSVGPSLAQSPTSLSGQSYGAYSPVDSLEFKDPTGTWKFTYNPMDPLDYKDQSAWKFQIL
HSF1, sequence (Q00613 whole entry): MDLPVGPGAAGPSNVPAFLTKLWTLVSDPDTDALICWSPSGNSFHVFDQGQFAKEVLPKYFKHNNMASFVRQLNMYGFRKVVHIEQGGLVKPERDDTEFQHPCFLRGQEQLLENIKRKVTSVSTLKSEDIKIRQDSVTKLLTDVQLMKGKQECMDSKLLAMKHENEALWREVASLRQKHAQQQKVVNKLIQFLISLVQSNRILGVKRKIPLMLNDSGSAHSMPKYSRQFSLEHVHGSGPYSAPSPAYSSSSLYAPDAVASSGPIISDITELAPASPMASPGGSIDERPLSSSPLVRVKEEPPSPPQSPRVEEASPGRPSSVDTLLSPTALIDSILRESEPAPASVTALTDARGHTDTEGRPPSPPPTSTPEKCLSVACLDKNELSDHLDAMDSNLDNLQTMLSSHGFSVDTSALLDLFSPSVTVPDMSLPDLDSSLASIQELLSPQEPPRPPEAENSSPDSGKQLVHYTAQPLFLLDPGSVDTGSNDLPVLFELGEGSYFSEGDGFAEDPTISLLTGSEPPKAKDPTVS
ETV5, sequence (P41161 whole entry): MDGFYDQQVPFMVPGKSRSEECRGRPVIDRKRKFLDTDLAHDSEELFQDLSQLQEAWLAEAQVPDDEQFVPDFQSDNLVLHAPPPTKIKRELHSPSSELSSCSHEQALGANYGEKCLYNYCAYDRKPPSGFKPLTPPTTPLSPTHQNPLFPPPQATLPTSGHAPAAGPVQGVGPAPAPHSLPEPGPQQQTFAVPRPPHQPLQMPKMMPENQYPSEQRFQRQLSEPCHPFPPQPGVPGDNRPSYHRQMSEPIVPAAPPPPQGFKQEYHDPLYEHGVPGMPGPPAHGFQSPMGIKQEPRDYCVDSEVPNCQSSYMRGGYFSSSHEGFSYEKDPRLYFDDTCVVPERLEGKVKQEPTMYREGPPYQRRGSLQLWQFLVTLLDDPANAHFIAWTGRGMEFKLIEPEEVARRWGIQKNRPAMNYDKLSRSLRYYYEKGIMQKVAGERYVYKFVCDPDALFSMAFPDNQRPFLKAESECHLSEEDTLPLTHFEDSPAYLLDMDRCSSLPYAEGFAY
ELF4, sequence (Q99607 whole entry): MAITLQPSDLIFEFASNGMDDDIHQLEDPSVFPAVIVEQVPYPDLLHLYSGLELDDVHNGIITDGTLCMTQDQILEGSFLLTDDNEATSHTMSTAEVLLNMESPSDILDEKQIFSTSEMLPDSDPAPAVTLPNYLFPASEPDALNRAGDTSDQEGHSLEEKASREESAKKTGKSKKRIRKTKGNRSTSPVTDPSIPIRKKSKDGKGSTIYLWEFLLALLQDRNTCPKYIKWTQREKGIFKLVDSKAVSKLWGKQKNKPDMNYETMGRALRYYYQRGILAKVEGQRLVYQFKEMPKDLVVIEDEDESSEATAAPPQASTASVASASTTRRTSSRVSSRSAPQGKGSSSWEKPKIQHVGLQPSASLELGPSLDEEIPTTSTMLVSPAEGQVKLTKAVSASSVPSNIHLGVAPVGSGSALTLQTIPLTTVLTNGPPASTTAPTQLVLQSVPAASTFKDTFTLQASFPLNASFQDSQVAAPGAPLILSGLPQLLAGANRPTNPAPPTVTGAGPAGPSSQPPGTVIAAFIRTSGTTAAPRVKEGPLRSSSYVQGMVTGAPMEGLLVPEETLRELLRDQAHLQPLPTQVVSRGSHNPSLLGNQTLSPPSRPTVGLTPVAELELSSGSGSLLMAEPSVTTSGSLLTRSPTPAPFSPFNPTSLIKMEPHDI
SPIB, sequence (Q01892 whole entry): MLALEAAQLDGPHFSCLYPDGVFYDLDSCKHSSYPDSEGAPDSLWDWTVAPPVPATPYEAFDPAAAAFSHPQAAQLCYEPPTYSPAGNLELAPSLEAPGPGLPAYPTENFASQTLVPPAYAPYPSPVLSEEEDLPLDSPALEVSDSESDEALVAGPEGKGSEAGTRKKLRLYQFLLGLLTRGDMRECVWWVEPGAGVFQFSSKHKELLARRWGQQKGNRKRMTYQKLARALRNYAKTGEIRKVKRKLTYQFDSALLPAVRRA
ELF1, sequence (P32519 whole entry): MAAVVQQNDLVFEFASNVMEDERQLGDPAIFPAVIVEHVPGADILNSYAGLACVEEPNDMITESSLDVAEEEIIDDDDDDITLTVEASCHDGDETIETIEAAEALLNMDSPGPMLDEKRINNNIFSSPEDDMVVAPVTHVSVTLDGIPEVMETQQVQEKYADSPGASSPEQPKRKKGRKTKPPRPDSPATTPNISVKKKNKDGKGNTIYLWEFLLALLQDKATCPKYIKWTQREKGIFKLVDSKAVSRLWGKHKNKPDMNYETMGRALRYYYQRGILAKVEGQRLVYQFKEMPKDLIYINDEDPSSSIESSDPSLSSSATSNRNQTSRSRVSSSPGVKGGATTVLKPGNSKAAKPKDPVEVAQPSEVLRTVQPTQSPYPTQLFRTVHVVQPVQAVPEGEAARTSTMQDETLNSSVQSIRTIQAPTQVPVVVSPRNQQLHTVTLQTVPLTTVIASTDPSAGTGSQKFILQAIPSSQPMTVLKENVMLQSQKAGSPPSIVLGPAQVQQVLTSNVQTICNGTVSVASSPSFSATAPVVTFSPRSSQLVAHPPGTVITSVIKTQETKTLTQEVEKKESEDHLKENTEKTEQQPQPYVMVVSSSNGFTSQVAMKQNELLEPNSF
ETV1, sequence (P50549 whole entry): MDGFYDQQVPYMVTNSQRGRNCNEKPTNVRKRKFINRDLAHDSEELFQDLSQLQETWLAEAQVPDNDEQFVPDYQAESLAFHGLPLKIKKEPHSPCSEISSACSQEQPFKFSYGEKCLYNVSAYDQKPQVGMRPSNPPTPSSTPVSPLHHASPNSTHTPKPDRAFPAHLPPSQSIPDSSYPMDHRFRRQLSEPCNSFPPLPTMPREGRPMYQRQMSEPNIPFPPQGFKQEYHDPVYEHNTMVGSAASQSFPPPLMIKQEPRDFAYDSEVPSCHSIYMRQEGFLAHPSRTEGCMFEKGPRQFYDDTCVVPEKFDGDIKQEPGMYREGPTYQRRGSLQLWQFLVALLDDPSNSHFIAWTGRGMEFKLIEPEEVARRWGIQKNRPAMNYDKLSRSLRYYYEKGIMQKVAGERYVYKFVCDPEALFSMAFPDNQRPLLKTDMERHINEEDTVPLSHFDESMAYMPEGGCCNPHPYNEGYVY

AAGAAC: the binding signal with FLI1 is 1.13 fold enrichment (6-mer frequency, TF over GST control); with ELK1 it was 1.18 fold enrichment (6-mer frequency, TF over GST control); in the assay with GABPA it was 1.15 fold enrichment (6-mer frequency, TF over GST control); with ERG, 1.22 fold enrichment (6-mer frequency, TF over GST control); with ELF1, 1.17 fold enrichment (6-mer frequency, TF over GST control); with EHF it was 1.24 fold enrichment (6-mer frequency, TF over GST control). Further, the binding signal with SPI1 is 1.14 fold enrichment (6-mer frequency, TF over GST control); with SPIB, 1.05 fold enrichment (6-mer frequency, TF over GST control); in the assay with ELK3, 1.24 fold enrichment (6-mer frequency, TF over GST control); with FEV, 1.19 fold enrichment (6-mer frequency, TF over GST control); with ETV5, 1.16 fold enrichment (6-mer frequency, TF over GST control); with HSF1 it was 1.63 fold enrichment (6-mer frequency, TF over GST control). Further, the binding signal in the assay with SPIC was 1.24 fold enrichment (6-mer frequency, TF over GST control); with ELF4, 1.2 fold enrichment (6-mer frequency, TF over GST control); in the assay with ELK4 it was 1.18 fold enrichment (6-mer frequency, TF over GST control); in the assay with ETV2 it was 1.13 fold enrichment (6-mer frequency, TF over GST control); with ELF3, 1.16 fold enrichment (6-mer frequency, TF over GST control); in the assay with CRX, 1.28 fold enrichment (6-mer frequency, TF over GST control). Also, in the assay with ETV1, the binding signal is 1.22 fold enrichment (6-mer frequency, TF over GST control).

The record behind these values is paper PMC7862700, “An all-to-all approach to the identification of sequence-specific readers for epigenetic DNA modifications on cytosine”.
